Assay results: PubChem BioAssay (NCATS)
Records with an inconclusive call do not appear. Active and inactive are the calls of the source. Calls follow the shape of the dose curve; as a rule, active = well fitted curve in the direction sought with a large enough effect; inconclusive = small, poorly fitted or top-dose-only effect, or another doubt; inactive = no such curve, though single readings can be large; an effect the other way counts as inactive or inconclusive.

How the values were obtained:
[1] = Cellular Toxicity (caspase-3) Hek293 (AID 664);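 also: cells exposed to compound for 16 h at 37 °C before readout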
Outline: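 HEK293 cells in complete medium treated 16 h at 37 °C, then Caspase-Glo 3/7 luminescence read after 20 min at room temperature. Normalized to DMSO and 100 uM tamoxifen; AC50 from Hill fit of concentration-response.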

[2] = Cellular Toxicity (caspase-3) N2a (AID 665);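 also: compound exposure lasted 16 h at 37 °C before readout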
Outline: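 Mouse N2a neuroblastoma cells, 1500 per well, treated 16 h at 37 °C in complete medium; caspase-3/7 activity by Caspase-Glo luminescence after 1 h. Normalized to DMSO and 10 uM staurosporine; AC50 from Hill fits.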

[3] = Cellular Toxicity (caspase-3) NIH 3T3 (AID 666)
Outline: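 Mouse NIH 3T3 fibroblasts (1000/well) treated 16 h at 37 C; caspase-3/7 activity measured by Caspase-Glo 3/7 luminescence after 20 min. Normalized to DMSO and 100 uM tamoxifen; AC50 from Hill fits.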

[4] = Cellular Toxicity (caspase-3) Renal Proximal Tubule (AID 667);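 also: cells exposed to compound for 16 hours at 37 °C before detection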
Outline: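 Caspase-Glo 3/7 read-out, rat primary kidney proximal tubule cells. Compound exposure 16 h, 37 °C; detection after 1 h at RT. Activity scaled to DMSO and 10 uM staurosporine.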

[5] = molecular target: Cytochrome P450 3A4 (Homo sapiens) (UniProt P08684); test: qHTS Assay for Inhibitors and Substrates of Cytochrome P450 3A4 (AID 884); also: series mostly up to about 57 µM; nearly all actives have a fitted effect of over 50% in size
Sequence of Cytochrome P450 3A4 (Homo sapiens) (P08684 whole entry, looked up): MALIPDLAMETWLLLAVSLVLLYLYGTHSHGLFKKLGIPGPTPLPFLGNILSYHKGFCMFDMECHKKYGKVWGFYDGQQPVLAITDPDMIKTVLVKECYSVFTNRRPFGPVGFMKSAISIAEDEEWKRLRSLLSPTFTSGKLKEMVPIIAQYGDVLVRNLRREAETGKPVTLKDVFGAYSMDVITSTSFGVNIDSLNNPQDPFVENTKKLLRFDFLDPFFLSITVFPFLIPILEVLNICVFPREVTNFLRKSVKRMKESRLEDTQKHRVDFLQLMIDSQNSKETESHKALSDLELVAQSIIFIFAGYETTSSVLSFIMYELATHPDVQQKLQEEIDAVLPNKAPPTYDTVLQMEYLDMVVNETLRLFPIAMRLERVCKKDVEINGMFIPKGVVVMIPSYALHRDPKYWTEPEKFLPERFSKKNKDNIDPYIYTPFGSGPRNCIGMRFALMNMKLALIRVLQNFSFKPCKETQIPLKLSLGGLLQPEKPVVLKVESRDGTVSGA
Outline: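 20 nM human CYP3A4 with 25 uM Luciferin-PPXE (at KM) in 200 mM KPO4, preincubated 10 min with compound; NADPH regeneration started a 60 min RT reaction. Luciferin detected by luminescence, normalized to 57 uM ketoconazole as full inhibition.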

[6] = Cell Viability - LYMP2-001 (AID 921); also: series mostly up to about 92 µM; nearly all actives have a fitted effect of over 70% in size
Outline: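 A lymphoblastoid cell line of human origin was treated with library compounds across a concentration series for 24 hours, and viable cell number was estimated from ATP-driven luciferase light output. Hill modeling gave AC50.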

[7] = MultiTox-Fluor Cytotoxicity Assay - LYMP1-001 - Dead Cells (AID 946)
Outline: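 Seed 2500 LYMP1-001 cells/well, incubate 5 hr at 37 C; add compound, 16 hr at 37 C; add MultiTox-Fluor reagent, 60 min RT; read dead-cell fluorescence Ex/Em=485/520. Normalize to DMSO and 15 uM tetraoctylammonium bromide.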

[8] = MultiTox-Fluor Cytotoxicity Assay - LYMP1-001 - Live Cells (AID 947)
[9] = Cell Viability - LYMP1-002 - Assay at 16 hr (AID 948)
Outline: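 In this qHTS, lymphoblastoid LYMP1-002 cells (human) receive compounds for 16 hr at 37 C. Viability is taken from CellTiter-Glo ATP luminescence, and AC50 derives from standard Hill fits.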

[10] = MultiTox-Fluor Cytotoxicity Assay - LYMP1-002 - Live Cells (AID 955);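 also: cells exposed to compound for 16 hours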
Outline: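 Human lymphoblastoid LYMP1-002 cells, 2500/well, treated 16 h at 37 C in complete medium. Live-cell protease activity via GF-AFC fluorescence (Ex/Em 405/510) after 60 min reagent incubation; AC50 from Hill fits.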

[11] = MultiTox-Fluor Cytotoxicity Assay - LYMP1-002 - Dead Cells (AID 960); also: nearly all actives have a fitted effect of over 60% in size
Outline: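 Human lymphoblastoid LYMP1-002 cells, 2500/well, treated 16 h at 37 C; dead-cell protease cleavage of bis-AAF-R110 read by fluorescence (485/520); normalized to DMSO and 15 uM tetraoctylammonium bromide; AC50 from Hill fit.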

[12] = MultiTox-Fluor Cytotoxicity Assay - LYMP1-003 - Dead Cells (AID 961); also: nearly all actives have a fitted effect of over 70% in size
Outline: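 LYMP1-003 lymphoblastoid, 2500 cells/well, 5 hr settle then 16 hr cpd at 37 C; MultiTox-Fluor reagent 60 min RT; Ex/Em 485/520 dead-cell signal; norm. DMSO = 0%, 15 uM tetraoctylammonium bromide = 100%; Hill AC50.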

[13] = MultiTox-Fluor Cytotoxicity Assay - LYMP1-003 - Live Cells (AID 962);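 also: cells exposed to compound for 16 hours at 37 °C; cytotoxic hits lower the live-cell protease signal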
Outline: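 LYMP1-003 lymphoblastoid cells, 2500/well in complete medium, treated 16 h at 37 C; live-cell protease cleavage of GF-AFC read by fluorescence (Ex/Em 405/510) after 60 min reagent; AC50 from Hill fits of concentration-response.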

[14] = Cell Viability - LYMP1-003 - Assay at 24 hr (AID 963)
Outline: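 Human lymphoblastoid LYMP1-003 cells, 2500/well, treated 24 h at 37 C in complete medium. Viability read as intracellular ATP by CellTiter-Glo luminescence after 30 min at room temperature; AC50 from Hill-equation fits of qHTS concentration-response.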

[15] = Cell Viability - LYMP1-003 - Assay at 40 hr (AID 964); also: series mostly up to about 92 µM; nearly all actives have a fitted effect of over 60% in size
Outline: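 LYMP1-003 human lymphoblastoid cells, 2500/well, preincubated 5 h at 37 C, then treated with compound for 40 h at 37 C. Intracellular ATP read by CellTiter-Glo luminescence after 30 min at room temperature; AC50 from Hill-equation fits.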

[16] = Cell Viability - LYMP2-003 (AID 965);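 also: cells exposed to compounds for 24 h before reading; nearly all actives have a fitted effect of over 50% in size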
Outline: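 qHTS, human lymphoblastoid line, 2500 cells/well, complete medium. 24 h drug, 37 C. ATP-based luminescent readout; Hill-fit AC50.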

[17] = Cell Viability - LYMP2-004 (AID 966); also: nearly all actives have a fitted effect of over 65% in size
Outline: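 Lymphoblastoid LYMP2-004 cells, 2500 per well, were preincubated for 5 hr and then treated with compound for 24 h at 37 C in complete medium. Viability was read as cellular ATP by CellTiter-Glo luminescence, and AC50 values were taken from Hill fits to concentration-response data.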

[18] = Cell Viability - LYMP2-005 (AID 967); also: series mostly up to about 92 µM
Outline: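 Luciferase-based ATP quantitation served as the viability measure in human lymphoblastoid LYMP2-005 cells exposed to test compounds for 24 h at 37 C in complete culture medium. Potency (AC50) was obtained by fitting concentration-response curves with the Hill equation.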

[19] = Cell Viability - LYMP2-009 (AID 968); also: series mostly up to about 92 µM; nearly all actives have a fitted effect of over 55% in size
[20] = Cell Viability - LYMP2-011 (AID 969); also: nearly all actives have a fitted effect of over 60% in size
Outline: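 2500 cells/well in complete medium, compound-treated 24 h at 37 C. Viability read as intracellular ATP by CellTiter-Glo luminescence after 30 min at room temperature. AC50 from Hill fits of qHTS concentration-response data.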

[21] = Cell Viability - LYMP2-015 (AID 971); also: nearly all actives have a fitted effect of over 55% in size
Outline: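 LYMP2-015 human lymphoblastoid cells (2500/well) in complete medium, compound-treated 24 h at 37 C; viability read as cellular ATP by CellTiter-Glo luminescence after 30 min at room temperature. AC50 from Hill-equation fits of qHTS concentration-response data.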

[22] = Cell Viability - LYMP2-017 (AID 972); also: series mostly up to about 92 µM; nearly all actives have a fitted effect of over 55% in size
Outline: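 LYMP2-017 human lymphoblastoid cells (2500/well) settled 5 hr at 37 C, then exposed to compound 24 hr at 37 C in complete medium. Viability taken as intracellular ATP by CellTiter-Glo luminescence after 30 min at RT; AC50 from Hill fits.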

[23] = Cell Viability - LYMP2-019 (AID 973); also: nearly all actives have a fitted effect of over 55% in size
Outline: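 Human lymphoblastoid LYMP2-019 cells (2500/well) preincubated 5 h at 37 C, then treated 24 h at 37 C in complete medium. Viability by CellTiter-Glo ATP luminescence after 30 min at room temperature; AC50 from Hill fits.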

Measured: Potency

O=C(/C=C/c1ccc(O)c(O)c1)O[C@@H](C(=O)O)[C@@H](OC(=O)/C=C/c1ccc(O)c(O)c1)C(=O)O
inactive: all assays above
